Data taken from PubChem BioAssay (Tox21).
Records with an inconclusive call do not appear. A number with no mark means an inactive call. Calls follow the shape of the full dose curve.

Each molecule was assayed against Retinoic acid receptor RXR-alpha (Homo sapiens) (UniProt P19793) (assay: qHTS assay to identify small molecule agonists of the RXR signaling pathway (AID 1159527; also: nearly all actives have a fitted effect of over 35% in size)). Settings: HEK293T RXRa-UAS-bla, beta-lactamase ratio, 16 h; series mostly up to 76.8 µM; activation: at the top concentration.
Chain of Retinoic acid receptor RXR-alpha (Homo sapiens) (P19793 whole entry, looked up): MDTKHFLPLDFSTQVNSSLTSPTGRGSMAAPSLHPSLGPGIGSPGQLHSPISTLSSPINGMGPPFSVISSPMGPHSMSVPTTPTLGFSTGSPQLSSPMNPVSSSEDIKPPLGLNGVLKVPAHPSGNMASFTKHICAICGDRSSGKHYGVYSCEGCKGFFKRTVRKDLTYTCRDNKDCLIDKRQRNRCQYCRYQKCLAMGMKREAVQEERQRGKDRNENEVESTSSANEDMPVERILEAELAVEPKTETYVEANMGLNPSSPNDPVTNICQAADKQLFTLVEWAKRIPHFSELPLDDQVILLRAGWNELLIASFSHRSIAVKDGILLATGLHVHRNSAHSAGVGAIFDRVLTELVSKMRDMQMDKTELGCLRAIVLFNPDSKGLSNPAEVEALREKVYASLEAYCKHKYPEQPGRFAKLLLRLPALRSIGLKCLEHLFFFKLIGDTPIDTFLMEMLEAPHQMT
Text: U.S. Tox21 Program National Center for Advancing Translational Sciences [NCATS] NIH Chemical Genomics Center [NCGC] U.S. Environmental Protection Agency [EPA] National Institutes of Environmental Health Sciences [NIEHS] National Toxicology Program [NTP] U.S. Food and Drug Administration [FDA] Tox21 Assay Overview: The Retinoid X receptor (RXR), a nuclear hormone receptor expressed in liver, spleen, placenta, epidermis, central nervous system. These receptors are able to form homo and heterodimers with other nuclear receptors and due to this heterodimerizing ability, RXR functions as master regulators producing diverse physiological effects. Three subtypes of RXR exist; alpha, beta and gamma. Retinoid X receptor alpha (RXR-alpha) has potential roles in metabolic signaling pathways, skin alopecia, dermal cysts, cardiac development, insulin sensitization etc. Therefore screening environmental chemicals on RXR-alpha signaling can be used for the studies focused on such therapeutic applications. For quantification of RXR-alpha ligands signaling, GeneBLAzer RXR alpha-UAS-bla HEK 293T (Life Technologies, Carlsbad, CA) cells containing a beta-lactamase reporter-gene under control of Retinoid X receptor-alpha response element were used to screen Tox21 10K library.
Tox21 Assay Protocol Summary: RXR-alpha HEK 293T cells were dispensed at 2,000 cells/6 uL of assay medium containing 2% charcoal-stripped FBS using a Multidrop Combi (ThermoFisher Scientific, Waltham, MA) dispenser. The assay was performed in black wall/clear-bottom 1536-well plates (Greiner Bio-One North America Inc. Monroe, NC). 9-cis retinoic acid was used as a positive control in the agonist mode screen. After the assay plates were incubated at 37 C and 5% CO2 for 5 hr, 23 nL of compounds dissolved in DMSO, positive controls or DMSO only were transferred to the assay plate by a Pintool station (Kalypsys, San Diego, CA). The assay plates were incubated at 37 C and 5% CO2 for 16 hr. One uL of LiveBLAzer B/G FRET substrate (Life Technologies) was added using a Flying Reagent Dispenser (Aurora Discovery, San Diego, CA) and the plates were incubated at room temperature for 2 hr. Fluorescence intensity (405 nm excitation, 460/530 nm emission) was measured using an Envision plate reader (PerkinElmer, Shelton, CT).
% is scaled to controls: 0 for no effect and ±100 for the full control effect.

| Structure (SMILES) | activation |
| --- | --- |
| Cc1c(F)cc2c(=O)c(C(=O)O)cn3c2c1CCC3C (stereo not given) | 0.751% [at 35.3 µM] |
| O=[N+]([O-])c1ccc(CCO)cc1 | 2.59% |
| CC/C=C\CCCCO | -1.27% |
| COC[C@H](c1ccc(C(F)(F)F)cc1)N1CCN(C2(C)CCN(C(=O)c3c(C)ncnc3C)CC2)C[C@H]1C | -12.6% [at 35.3 µM] |
| O=Cc1ccccc1[N+](=O)[O-] | -10.3% |
| CC1(C)SC(C)(C)SC(C)(C)S1 | -0.911% |
| COC(=O)CCCC(=O)O | 4.88% |
| C=C(C)C(=O)NCCCN(C)C | 4.6% |
| O=C1C(CCS(=O)c2ccccc2)C(=O)N(c2ccccc2)N1c1ccccc1 (stereo not given) | -6.67% [at 35.3 µM] |
| CCCCCCCCCCCCI | 0.775% |
| CC(C)c1cccc(O)c1 | 4.42% |
| NS(=O)(=O)c1cc2c(cc1C(F)(F)F)NC(Cc1ccccc1)NS2(=O)=O (stereo not given) | 0.165% [at 35.3 µM] |
| C=C[Si](OC)(OC)OC | 0.536% |
| NS(=O)(=O)c1cc(C2(O)NC(=O)c3ccccc32)ccc1Cl (stereo not given) | 0.457% [at 35.3 µM] |
| C1C2OC2C2C1C1CC2C2OC12 (stereo not given) | 4.61% |
| CCCCCCCCCCCl | 8.23% |
| CCC(=O)c1cccc(Cl)c1 | 6.92% |
| CCCCCCC(CCCCCCCCCCC(=O)OCC(COC(C)=O)OC(C)=O)OC(C)=O (stereo not given) | -1.73% [at 35.3 µM] |
| Nc1ccn(C2CO[C@H](CO)O2)c(=O)n1 (stereo not given in full) | 11.4% [at 35.3 µM] |
| CSc1nc(NC2CC2)nc(NC(C)(C)C)n1 | -3.15% |

| Structure (SMILES) | activation |
| --- | --- |
| OC1OC[C@@H](O)[C@H](O)[C@H]1O (stereo not given in full) | 7.67% |
| N#CCN(CC#N)CCN(CC#N)CC#N | 3.99% |
| Oc1cc(O)c2c(c1)O[C@H](c1ccc(O)c(O)c1)[C@H](O)C2 | 10.7% [at 35.3 µM] |
| C(=C(c1ccccc1)c1ccccc1)c1ccccc1 | 2.39% |
| C=CC(=O)OCCCCCC | 1.23% |
| OCC(CO)(CO)COCC(CO)(CO)CO | 0.0224% |
| Nc1ncnc2c1ncn2Cc1c(F)cccc1Cl | -18.5% [at 35.3 µM] |
| O=S(=O)(c1cccc2cnccc12)N1CCCNCC1 | -14% [at 35.3 µM] |
| Fc1ccccc1-c1ccccc1 | -2.31% |
| Nc1cc(N)cc(C(=O)O)c1 | -2.53% |
| CO[Si](OC)(OC)OC | 0.893% |
| CN(C)CCOC(c1ccc(Cl)cc1)c1ccccn1 (stereo not given) | -6.58% [at 35.3 µM] |
| CC(C)(O)C(=O)c1ccc(OCCO)cc1 | -2.53% |
| O=c1[nH]c2ccccc2c(=O)n1CCCl | 2.05% [at 35.3 µM] |
| O=C(O)/C=C/c1ccc(/C=C/C(=O)O)cc1 | 0.49% [at 35.3 µM] |
| COc1cc(C)cc(O)c1 | -1.97% |
| N#CC1(O)CCCCC1 | 7.91% |
| NS(=O)(=O)c1cc2c(cc1Cl)NC(CSCc1ccccc1)=NS2(=O)=O | 14.9% [at 35.3 µM] |
| C#CC(O)C(CC)CCCC (stereo not given) | 7.48% |
| NC(=O)c1ncn([C@@H]2O[C@H](CO)[C@@H](O)[C@H]2O)c1N | 5.67% [at 35.3 µM] |
